Laboratory results published in PubChem BioAssay (EPA / NIEHS).
“And” between values parts separate entries of the source, which are not always exact repeats. Identical values can stand only once. Inconclusive results are not listed. The source holds several records for some structures; these can differ, active in one and inactive in another. The source made the active and inactive calls. Rule for the calls: active = hit-call score of the fitted dose curve at least 0.9, where 1 is the maximum; inconclusive = response in the unintended direction; inactive = score below 0.9.

Each compound was assayed against human Dual Specificity Protein Phosphatase 3 (DUSP3), DUSP3 (gene 1845) (UniProt P51452) (assay: NVS_ENZ_hDUSP3: NovaScreen (NVS) Enzymatic Assay for human Dual Specificity Protein Phosphatase 3 (DUSP3) (AID 2283152);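 note: phosphatase activity of recombinant human DUSP3 on a fluorogenic substrate without cells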).
human Dual Specificity Protein Phosphatase 3 (DUSP3), DUSP3 (gene 1845), sequence (P51452 whole entry, looked up): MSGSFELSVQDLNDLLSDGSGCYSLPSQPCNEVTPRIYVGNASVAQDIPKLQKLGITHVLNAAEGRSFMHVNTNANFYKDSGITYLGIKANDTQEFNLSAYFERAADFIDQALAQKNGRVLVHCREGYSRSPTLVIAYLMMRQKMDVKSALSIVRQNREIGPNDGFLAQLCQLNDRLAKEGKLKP
In short: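 Cell-free fluorescence-intensity enzyme activity assay with recombinant protein and substrate; loss of signal fitted relative to DMSO baseline. Primary screen in duplicate at 25 uM, actives then run in concentration series; measured 0 h after dosing.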

Structure (SMILES) | outcome
CNC(=S)S | inactive
CCOC(=O)C(Cl)Cc1cc(-n2nc(C)n(C(F)F)c2=O)c(F)cc1Cl (stereo not given) | inactive
CC1COC(Cn2cncn2)(c2ccc(Oc3ccc(Cl)cc3)cc2Cl)O1 (stereo not given) | inactive
CO/C=C(/C(=O)OC)c1ccccc1Oc1cc(Oc2ccccc2C#N)ncn1 | inactive
CCc1nn(C)c(C(=O)NCc2ccc(C(C)(C)C)cc2)c1Cl | inactive

What follows are compounds tested against human Elastase, ELANE (gene 1991) (UniProt P08246) (assay: NVS_ENZ_hElastase: NovaScreen (NVS) Enzymatic Assay for human Elastase (AID 2283153)).
human Elastase, ELANE (gene 1991), sequence (P08246 whole entry, looked up): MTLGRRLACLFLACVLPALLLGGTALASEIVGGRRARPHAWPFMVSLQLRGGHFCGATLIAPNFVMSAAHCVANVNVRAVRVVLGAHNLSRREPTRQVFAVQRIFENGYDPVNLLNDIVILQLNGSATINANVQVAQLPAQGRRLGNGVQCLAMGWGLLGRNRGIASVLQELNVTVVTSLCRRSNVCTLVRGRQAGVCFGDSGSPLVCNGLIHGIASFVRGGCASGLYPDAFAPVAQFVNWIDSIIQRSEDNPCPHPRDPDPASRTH
In short: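 Concentration-response to 50 uM max, run singly for chemicals passing a threshold (e.g., 30% inhibition) in a duplicate 25 uM single-point screen. Neutrophil-derived human elastase, absorbance read-out of enzyme activity at 1.5 h; DMSO baseline.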

Structure (SMILES) | outcome
COC(=O)C=C(C)OP(=O)(OC)OC | inactive
COP(=S)(OC)Oc1nc(Cl)c(Cl)cc1Cl | inactive
Oc1ccccc1-c1ccccc1 | inactive
CNC(=S)S | inactive
CO/C=C(/C(=O)OC)c1ccccc1Oc1cc(Oc2ccccc2C#N)ncn1 | inactive
CCCCNC(=O)n1c(NC(=O)OC)nc2ccccc21 | inactive

The compounds below were run against human Ephrin type-B Receptor 1 (EphB1), EPHB1 (gene 2047) (UniProt P54762) (assay: NVS_ENZ_hEphB1: NovaScreen (NVS) Enzymatic Assay for human Ephrin type-B Receptor 1 (EphB1) (AID 2283154)).
human Ephrin type-B Receptor 1 (EphB1), EPHB1 (gene 2047), sequence (P54762 whole entry, looked up): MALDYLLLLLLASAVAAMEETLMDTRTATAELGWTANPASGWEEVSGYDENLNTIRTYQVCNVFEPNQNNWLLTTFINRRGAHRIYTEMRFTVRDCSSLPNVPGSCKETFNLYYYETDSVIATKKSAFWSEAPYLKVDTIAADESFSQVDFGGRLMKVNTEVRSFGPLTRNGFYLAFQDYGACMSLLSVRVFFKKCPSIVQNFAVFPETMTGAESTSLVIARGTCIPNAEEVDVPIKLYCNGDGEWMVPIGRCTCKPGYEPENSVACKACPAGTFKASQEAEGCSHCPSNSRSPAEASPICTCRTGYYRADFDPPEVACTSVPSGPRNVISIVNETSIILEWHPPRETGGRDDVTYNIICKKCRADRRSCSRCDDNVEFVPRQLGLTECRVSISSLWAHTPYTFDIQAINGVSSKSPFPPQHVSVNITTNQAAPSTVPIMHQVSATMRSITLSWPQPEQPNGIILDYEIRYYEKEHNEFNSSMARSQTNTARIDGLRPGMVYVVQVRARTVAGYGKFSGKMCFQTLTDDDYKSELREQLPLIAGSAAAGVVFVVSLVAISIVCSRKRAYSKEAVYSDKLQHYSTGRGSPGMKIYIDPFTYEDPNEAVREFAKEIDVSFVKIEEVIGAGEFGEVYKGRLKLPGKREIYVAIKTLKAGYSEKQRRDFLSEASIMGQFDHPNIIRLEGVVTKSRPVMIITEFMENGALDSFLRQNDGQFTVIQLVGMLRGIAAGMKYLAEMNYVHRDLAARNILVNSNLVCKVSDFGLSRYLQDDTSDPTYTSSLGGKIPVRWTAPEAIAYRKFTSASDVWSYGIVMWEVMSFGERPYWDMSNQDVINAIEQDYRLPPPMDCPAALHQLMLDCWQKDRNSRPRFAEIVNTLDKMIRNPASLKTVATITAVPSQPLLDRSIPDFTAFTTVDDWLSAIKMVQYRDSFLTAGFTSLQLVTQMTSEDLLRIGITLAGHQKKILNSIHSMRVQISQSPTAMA
Method: NVS_ENZ_hEphB1 is a biochemical, single-readout assay that uses extracted gene-proteins in a cell-free assay. Measurements were taken 1 hour after chemical dosing in a 384-well plate.NVS_ENZ_hEphB1 is one of one assay component(s) measured or calculated from the NVS_ENZ_hEphB1 assay. It is designed to make measurements of enzyme activity, a form of enzyme reporter, as detected with fluorescence intensity signals by Fluorescence and electrophoretic mobility shift technology.Data from the assay component NVS_ENZ_hEphB1 was analyzed into 1 assay endpoint. This assay endpoint, NVS_ENZ_hEphB1, was analyzed in the positive analysis fitting direction relative to DMSO as the negative control and baseline of activity. Using a type of enzyme reporter, loss-of-signal activity can be used to understand changes in the enzymatic activity as they relate to the gene EPHB1. Furthermore, this assay endpoint can be referred to as a primary readout, because this assay has produced multiple assay endpoints where this one serves a enzymatic activity function. To generalize the intended target to other relatable targets, this assay endpoint is annotated to the kinase intended target family, where the subfamily is receptor tyrosine kinase.
Binding assays used specific radioligands (tritiated, iodinated) with non-radioactive competitive displacement ligands in agonist or antagonist protocols (as indicated) and various reference compounds and inhibitors to titrate specific binding to receptors and transporters. Most enzyme assays (CYPs, kinases, phosphatases, proteases, HDACs) used recombinant protein and specific substrates (fluorescence mostly, some colorimetric and radioactive) and inhibitors, followed by a biochemical separation of substrate and product. All assays for the biochemical HTS were initially run in duplicate at a single concentration (10 uM for CYP450 assays and 25 uM for all others). […] Each assay was run with positive and negative controls, and concurrent controls on every plate. The follow-up (secondary) screen tested active chemical-pairs in concentration series, as well as a few additional assays not tested in the primary screen, some selected negative inactives, and several cases re-run in the concentration series for confirmatory purposes.

Structure (SMILES) | outcome
COc1ccc(C(c2ccc(OC)cc2)C(Cl)(Cl)Cl)cc1 | inactive
CCCCOC(=O)c1ccccc1C(=O)OCCCC | inactive
CC1COC(Cn2cncn2)(c2ccc(Oc3ccc(Cl)cc3)cc2Cl)O1 (stereo not given) | inactive
C=CC1(C)OC(=O)N(c2cc(Cl)cc(Cl)c2)C1=O (stereo not given) | inactive
COC(=O)C(C)Oc1ccc(Oc2ccc(Cl)cc2Cl)cc1 (stereo not given) | inactive
N#Cc1cc(Br)c(O)c(Br)c1 | inactive
CCCCNC(=O)n1c(NC(=O)OC)nc2ccccc21 | inactive

What follows are compounds tested against human Ephrin type-A Receptor 2 (EphA2), EPHA2 (gene 1969) (UniProt P29317) (assay: NVS_ENZ_hEphA2: NovaScreen (NVS) Enzymatic Assay for human Ephrin type-A Receptor 2 (EphA2) (AID 2283155)).
human Ephrin type-A Receptor 2 (EphA2), EPHA2 (gene 1969), sequence (P29317 whole entry, looked up): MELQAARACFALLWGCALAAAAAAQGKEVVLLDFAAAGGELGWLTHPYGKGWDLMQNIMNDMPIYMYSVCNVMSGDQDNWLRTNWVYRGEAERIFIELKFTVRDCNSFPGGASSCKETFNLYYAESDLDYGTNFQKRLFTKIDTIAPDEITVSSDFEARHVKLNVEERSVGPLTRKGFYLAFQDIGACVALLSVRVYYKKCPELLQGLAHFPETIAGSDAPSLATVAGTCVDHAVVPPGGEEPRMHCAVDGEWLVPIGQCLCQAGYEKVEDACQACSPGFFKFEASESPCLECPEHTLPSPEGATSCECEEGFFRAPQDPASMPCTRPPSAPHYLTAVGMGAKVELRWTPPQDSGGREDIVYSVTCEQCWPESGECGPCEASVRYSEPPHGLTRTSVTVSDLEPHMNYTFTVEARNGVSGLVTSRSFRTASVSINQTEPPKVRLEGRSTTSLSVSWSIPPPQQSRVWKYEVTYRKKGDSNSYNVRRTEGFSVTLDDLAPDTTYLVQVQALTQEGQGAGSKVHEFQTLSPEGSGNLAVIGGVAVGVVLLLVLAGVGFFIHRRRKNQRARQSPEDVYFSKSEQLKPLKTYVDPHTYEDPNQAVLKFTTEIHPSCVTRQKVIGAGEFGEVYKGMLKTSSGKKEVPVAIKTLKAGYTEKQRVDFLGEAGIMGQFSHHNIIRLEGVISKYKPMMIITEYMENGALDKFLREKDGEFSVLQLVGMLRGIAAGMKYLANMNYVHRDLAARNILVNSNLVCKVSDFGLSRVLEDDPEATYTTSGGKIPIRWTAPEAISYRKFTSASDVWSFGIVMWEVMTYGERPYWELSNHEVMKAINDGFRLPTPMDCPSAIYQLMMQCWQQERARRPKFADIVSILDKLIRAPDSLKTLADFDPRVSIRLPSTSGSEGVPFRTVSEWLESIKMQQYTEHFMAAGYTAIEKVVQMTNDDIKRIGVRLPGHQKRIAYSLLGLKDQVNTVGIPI
In short: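 Enzyme activity of recombinant EphA2 read by fluorescence after mobility-shift separation, 1 h after dosing. Chemicals first tested at 25 uM (duplicate); those passing threshold run as concentration series, top 50 uM, single replicate, relative to DMSO.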

Structure (SMILES) | outcome
CCCN(CCC)c1c([N+](=O)[O-])cc(S(N)(=O)=O)cc1[N+](=O)[O-] | inactive
Cc1ccc(-c2c(Cl)nc(C#N)n2S(=O)(=O)N(C)C)cc1 | inactive
N#Cc1cc(Br)c(O)c(Br)c1 | inactive
CO/C=C(/C(=O)OC)c1ccccc1Oc1cc(Oc2ccccc2C#N)ncn1 | inactive

These compounds were tested against human Esterase Plasma (ES), BCHE (gene 590) (UniProt P06276) (assay: NVS_ENZ_hES: NovaScreen (NVS) Enzymatic Assay for human Esterase Plasma (ES) (AID 2283157)).
human Esterase Plasma (ES), BCHE (gene 590), sequence (P06276 whole entry, looked up): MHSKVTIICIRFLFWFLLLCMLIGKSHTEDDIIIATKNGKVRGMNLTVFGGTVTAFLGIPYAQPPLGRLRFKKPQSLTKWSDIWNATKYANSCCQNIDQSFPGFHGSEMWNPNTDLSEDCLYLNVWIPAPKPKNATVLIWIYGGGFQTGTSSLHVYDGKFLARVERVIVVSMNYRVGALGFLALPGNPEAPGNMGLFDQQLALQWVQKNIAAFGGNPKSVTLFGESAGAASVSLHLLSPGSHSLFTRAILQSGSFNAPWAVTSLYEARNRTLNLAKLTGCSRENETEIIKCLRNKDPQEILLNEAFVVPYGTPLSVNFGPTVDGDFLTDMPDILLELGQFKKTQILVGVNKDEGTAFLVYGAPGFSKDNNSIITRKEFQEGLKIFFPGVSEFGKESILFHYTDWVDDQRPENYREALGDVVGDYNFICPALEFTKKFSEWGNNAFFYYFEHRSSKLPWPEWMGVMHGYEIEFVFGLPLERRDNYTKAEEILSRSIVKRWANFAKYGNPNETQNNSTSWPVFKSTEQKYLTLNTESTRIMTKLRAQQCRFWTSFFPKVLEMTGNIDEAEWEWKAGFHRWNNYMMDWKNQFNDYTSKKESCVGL
In short: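 Screening ran at 25 uM in duplicate, followed by singleton concentration series reaching 50 uM for actives. Human plasma protein, colorimetric detection, 0.25 h exposure, DMSO negative control.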

Structure (SMILES) | AC50 | outcome
COC(=O)C=C(C)OP(=O)(OC)OC | 13.4 µM (active) | –
CNC(=O)ON=CC(C)(C)SC | 11.1 µM (active) | –
CS/C(C)=N/OC(=O)N(C)SN(C)C(=O)O/N=C(\C)SC | 3.07 µM (active) | –
COP(=S)(OC)Oc1nc(Cl)c(Cl)cc1Cl | – | inactive
CC1=C(C(=O)Nc2ccccc2)SCCO1 | 23.6 µM (active) | –
CCCCOC(=O)c1ccccc1C(=O)OCCCC | 11 µM (active) | inactive
CCOC(=O)C(Cl)Cc1cc(-n2nc(C)n(C(F)F)c2=O)c(F)cc1Cl (stereo not given) | – | inactive
CO/C=C(/C(=O)OC)c1ccccc1Oc1cc(Oc2ccccc2C#N)ncn1 | 26.3 µM (active) and 26.4 µM (active) and 10 µM (active) | –

The compounds below were run against human Ephrin type-A Receptor 1 (EphA1), EPHA1 (gene 2041) (UniProt P21709) (assay: NVS_ENZ_hEphA1: NovaScreen (NVS) Enzymatic Assay for human Ephrin type-A Receptor 1 (EphA1) (AID 2283158);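 note: activity is signal loss versus DMSO meaning EphA1 kinase inhibition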).
human Ephrin type-A Receptor 1 (EphA1), EPHA1 (gene 2041), sequence (P21709 whole entry, looked up): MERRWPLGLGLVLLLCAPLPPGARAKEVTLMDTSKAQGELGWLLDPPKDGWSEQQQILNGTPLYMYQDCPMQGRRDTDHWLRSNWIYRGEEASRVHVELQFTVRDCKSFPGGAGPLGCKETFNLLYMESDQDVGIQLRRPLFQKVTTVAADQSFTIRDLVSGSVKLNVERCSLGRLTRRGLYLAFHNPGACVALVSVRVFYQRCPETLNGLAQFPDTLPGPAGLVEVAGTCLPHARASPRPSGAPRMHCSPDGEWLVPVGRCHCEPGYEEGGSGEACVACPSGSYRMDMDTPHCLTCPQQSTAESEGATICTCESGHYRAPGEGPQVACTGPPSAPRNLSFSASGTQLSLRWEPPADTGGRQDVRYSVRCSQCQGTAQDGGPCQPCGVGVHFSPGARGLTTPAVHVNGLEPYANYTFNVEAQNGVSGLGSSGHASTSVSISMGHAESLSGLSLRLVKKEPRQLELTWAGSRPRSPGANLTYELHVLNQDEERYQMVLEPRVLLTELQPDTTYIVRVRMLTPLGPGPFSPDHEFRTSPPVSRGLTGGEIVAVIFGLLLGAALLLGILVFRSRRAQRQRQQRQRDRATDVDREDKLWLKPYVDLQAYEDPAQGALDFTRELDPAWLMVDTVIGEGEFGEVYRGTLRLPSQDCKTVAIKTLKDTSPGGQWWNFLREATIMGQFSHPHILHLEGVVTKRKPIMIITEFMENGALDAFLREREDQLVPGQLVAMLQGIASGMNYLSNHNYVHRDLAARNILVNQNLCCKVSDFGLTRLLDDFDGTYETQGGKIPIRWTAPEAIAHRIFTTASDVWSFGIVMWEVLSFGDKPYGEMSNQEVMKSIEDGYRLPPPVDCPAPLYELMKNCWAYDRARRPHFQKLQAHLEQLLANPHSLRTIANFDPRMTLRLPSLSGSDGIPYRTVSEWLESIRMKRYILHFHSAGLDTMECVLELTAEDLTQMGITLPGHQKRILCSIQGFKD
In short: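 Chemicals first tested in duplicate at 25 uM against recombinant EphA1 with a fluorescent substrate; those passing threshold went to singleton dose-response topping at 50 uM. Activity read 1 h later as mobility-shift fluorescence, loss of signal relative to DMSO.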

Structure (SMILES) | outcome
CCCN(CCC)c1c([N+](=O)[O-])cc(S(N)(=O)=O)cc1[N+](=O)[O-] | inactive
COc1cnc(OC)n2nc(NS(=O)(=O)c3c(OCC(F)F)cccc3C(F)(F)F)nc12 | inactive
Cc1ccc(-c2c(Cl)nc(C#N)n2S(=O)(=O)N(C)C)cc1 | inactive
N#Cc1cc(Br)c(O)c(Br)c1 | inactive

Each compound was assayed against human Fibroblast Growth Factor Receptor 1 (FGFR1), FGFR1 (gene 2260) (UniProt P11362) (assay: NVS_ENZ_hFGFR1: NovaScreen (NVS) Enzymatic Assay for human Fibroblast Growth Factor Receptor 1 (FGFR1) (AID 2283159)).
human Fibroblast Growth Factor Receptor 1 (FGFR1), FGFR1 (gene 2260), sequence (P11362 whole entry, looked up): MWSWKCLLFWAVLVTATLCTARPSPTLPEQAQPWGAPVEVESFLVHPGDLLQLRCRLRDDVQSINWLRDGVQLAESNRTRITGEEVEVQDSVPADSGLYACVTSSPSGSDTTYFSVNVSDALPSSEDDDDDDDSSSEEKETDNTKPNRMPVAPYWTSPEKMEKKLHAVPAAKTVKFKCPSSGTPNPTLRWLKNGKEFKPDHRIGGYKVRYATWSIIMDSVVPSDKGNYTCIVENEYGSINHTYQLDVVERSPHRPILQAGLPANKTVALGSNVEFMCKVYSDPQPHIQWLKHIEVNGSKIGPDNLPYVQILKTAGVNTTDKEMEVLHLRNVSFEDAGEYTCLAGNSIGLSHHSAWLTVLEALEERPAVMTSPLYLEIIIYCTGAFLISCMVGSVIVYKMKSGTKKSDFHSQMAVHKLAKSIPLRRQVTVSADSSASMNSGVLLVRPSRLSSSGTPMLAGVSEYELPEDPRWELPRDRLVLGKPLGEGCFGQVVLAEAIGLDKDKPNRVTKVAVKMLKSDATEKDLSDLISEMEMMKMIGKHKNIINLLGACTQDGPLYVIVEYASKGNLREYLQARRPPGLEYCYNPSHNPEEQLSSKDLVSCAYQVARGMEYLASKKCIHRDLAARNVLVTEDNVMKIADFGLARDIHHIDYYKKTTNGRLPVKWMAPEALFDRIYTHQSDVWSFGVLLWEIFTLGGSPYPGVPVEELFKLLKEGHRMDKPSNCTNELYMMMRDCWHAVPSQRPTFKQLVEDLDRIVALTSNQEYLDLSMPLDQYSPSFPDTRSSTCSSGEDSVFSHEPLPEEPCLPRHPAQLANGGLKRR
In short: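 Cell-free recombinant kinase with fluorescent substrate, product separated by electrophoretic mobility shift; read 1 hour after dosing, loss of signal relative to DMSO. Initial screen in duplicate at 25 uM, actives followed in concentration series.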

Structure (SMILES) | outcome
CCCN(CCC)c1c([N+](=O)[O-])cc(S(N)(=O)=O)cc1[N+](=O)[O-] | inactive
CCOC(=O)C(Cl)Cc1cc(-n2nc(C)n(C(F)F)c2=O)c(F)cc1Cl (stereo not given) | inactive
N#Cc1nn(-c2c(Cl)cc(C(F)(F)F)cc2Cl)c(N)c1S(=O)C(F)(F)F (stereo not given) | inactive
CCCCNC(=O)OCC#CI | inactive
CO/C=C(/C(=O)OC)c1ccccc1Oc1cc(Oc2ccccc2C#N)ncn1 | inactive
